L3MBTL1 block – L3MBTL1 (human) inhibition. Q9Y468. AlphaScreen L3MBTL1–H3K9me1 peptide binding. Potency, µM (series often up to 57.1 µM), hits mostly inhibitors. 230,000 compounds, 0.66% hits; note: nearly all actives have a fitted effect of over 60% in size
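First, the protein-peptide complex forms for 30 min at room temperature (L3MBTL1 50 nM, biotinylated H3K9me1 peptide 75 nM). Next, compounds are pin-transferred and incubated 30 min. Finally, AlphaScreen beads are added and read after 30 min.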
HP1b chromo inh – HP1-beta chromodomain-methylated histone interaction inhibition. 390,000 compounds, 0.56% hits. AlphaScreen HP1-beta / biotin-H3K9me3 peptide binding. Potency, µM (top dose mostly 114 µM), actives largely listed as inhibitors. P83916. AID 540317; note: nearly all actives have a fitted effect of over 70% in size
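AlphaScreen: HP1-beta (50 nM) preformed 30 min with biotin-H3(1-18)K9me3 peptide (50 nM) in PBS pH 7.4, 0.01% Tween-20. Compound added for 30 min at RT, then streptavidin donor/nickel chelate acceptor beads (10 ug/mL) for 30 min.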
PI5P4K alpha inh – PI5P4K alpha (human) kinase inhibition; max response, %; PI5P4Kalpha enzyme, ADP-Glo luminescence, 60 min; active compounds read low; P48426; AID 652105; 330,000 compounds, 1.2% hits; active = max response of -50% or lower; inconclusive = between -30% and -50%; inactive = -30% or higher; note: value at the top dose of about 77 µM
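Human PI5P4Kalpha with substrate in 0.038 M HEPES pH 7.4, 0.28 mM EGTA, 0.1% CHAPS, 5% DMSO; reaction started with 5 microM ATP (final), 60 min at room temperature. ADP formed read by ADP-Glo luminescence.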
JMJD2E inh – blocks human JMJD2E demethylase activity; B2RXH2; JMJD2E catalytic domain, FDH-coupled NADH fluorescence (FDH is formaldehyde dehydrogenase); Potency, µM (series often up to 57.1 µM), usual class: inhibitors; 230,000 compounds, 1.6% hits; AID 2147; active = well fitted inhibition curve with a large enough effect, not every such curve was filed as active; inconclusive = small, poorly fitted or top-dose-only effect, or another doubt; inactive = no such curve, though single readings can be large or run the other way; note: nearly all actives have a fitted effect of over 50% in size
JMJD2A Tudor inh – blocks the human JMJD2A Tudor domain; 390,000 compounds, 4.4% hits; AlphaScreen JMJD2A-Tudor / H3K4me3 peptide binding; Potency, µM (doses to about 114 µM), hits mostly inhibitors; O75164; note: nearly all actives have a fitted effect of over 50% in size
BAZ2B inh – inhibitors of human BAZ2B bromodomain; Potency, µM (top dose mostly 114 µM), usual class: inhibitors; 360,000 compounds, 4.4% hits; AlphaScreen BAZ2B-H3K14Ac peptide displacement; Q9UIF8; note: nearly all actives have a fitted effect of over 60% in size
Target sequence (Q9UIF8 whole entry, looked up): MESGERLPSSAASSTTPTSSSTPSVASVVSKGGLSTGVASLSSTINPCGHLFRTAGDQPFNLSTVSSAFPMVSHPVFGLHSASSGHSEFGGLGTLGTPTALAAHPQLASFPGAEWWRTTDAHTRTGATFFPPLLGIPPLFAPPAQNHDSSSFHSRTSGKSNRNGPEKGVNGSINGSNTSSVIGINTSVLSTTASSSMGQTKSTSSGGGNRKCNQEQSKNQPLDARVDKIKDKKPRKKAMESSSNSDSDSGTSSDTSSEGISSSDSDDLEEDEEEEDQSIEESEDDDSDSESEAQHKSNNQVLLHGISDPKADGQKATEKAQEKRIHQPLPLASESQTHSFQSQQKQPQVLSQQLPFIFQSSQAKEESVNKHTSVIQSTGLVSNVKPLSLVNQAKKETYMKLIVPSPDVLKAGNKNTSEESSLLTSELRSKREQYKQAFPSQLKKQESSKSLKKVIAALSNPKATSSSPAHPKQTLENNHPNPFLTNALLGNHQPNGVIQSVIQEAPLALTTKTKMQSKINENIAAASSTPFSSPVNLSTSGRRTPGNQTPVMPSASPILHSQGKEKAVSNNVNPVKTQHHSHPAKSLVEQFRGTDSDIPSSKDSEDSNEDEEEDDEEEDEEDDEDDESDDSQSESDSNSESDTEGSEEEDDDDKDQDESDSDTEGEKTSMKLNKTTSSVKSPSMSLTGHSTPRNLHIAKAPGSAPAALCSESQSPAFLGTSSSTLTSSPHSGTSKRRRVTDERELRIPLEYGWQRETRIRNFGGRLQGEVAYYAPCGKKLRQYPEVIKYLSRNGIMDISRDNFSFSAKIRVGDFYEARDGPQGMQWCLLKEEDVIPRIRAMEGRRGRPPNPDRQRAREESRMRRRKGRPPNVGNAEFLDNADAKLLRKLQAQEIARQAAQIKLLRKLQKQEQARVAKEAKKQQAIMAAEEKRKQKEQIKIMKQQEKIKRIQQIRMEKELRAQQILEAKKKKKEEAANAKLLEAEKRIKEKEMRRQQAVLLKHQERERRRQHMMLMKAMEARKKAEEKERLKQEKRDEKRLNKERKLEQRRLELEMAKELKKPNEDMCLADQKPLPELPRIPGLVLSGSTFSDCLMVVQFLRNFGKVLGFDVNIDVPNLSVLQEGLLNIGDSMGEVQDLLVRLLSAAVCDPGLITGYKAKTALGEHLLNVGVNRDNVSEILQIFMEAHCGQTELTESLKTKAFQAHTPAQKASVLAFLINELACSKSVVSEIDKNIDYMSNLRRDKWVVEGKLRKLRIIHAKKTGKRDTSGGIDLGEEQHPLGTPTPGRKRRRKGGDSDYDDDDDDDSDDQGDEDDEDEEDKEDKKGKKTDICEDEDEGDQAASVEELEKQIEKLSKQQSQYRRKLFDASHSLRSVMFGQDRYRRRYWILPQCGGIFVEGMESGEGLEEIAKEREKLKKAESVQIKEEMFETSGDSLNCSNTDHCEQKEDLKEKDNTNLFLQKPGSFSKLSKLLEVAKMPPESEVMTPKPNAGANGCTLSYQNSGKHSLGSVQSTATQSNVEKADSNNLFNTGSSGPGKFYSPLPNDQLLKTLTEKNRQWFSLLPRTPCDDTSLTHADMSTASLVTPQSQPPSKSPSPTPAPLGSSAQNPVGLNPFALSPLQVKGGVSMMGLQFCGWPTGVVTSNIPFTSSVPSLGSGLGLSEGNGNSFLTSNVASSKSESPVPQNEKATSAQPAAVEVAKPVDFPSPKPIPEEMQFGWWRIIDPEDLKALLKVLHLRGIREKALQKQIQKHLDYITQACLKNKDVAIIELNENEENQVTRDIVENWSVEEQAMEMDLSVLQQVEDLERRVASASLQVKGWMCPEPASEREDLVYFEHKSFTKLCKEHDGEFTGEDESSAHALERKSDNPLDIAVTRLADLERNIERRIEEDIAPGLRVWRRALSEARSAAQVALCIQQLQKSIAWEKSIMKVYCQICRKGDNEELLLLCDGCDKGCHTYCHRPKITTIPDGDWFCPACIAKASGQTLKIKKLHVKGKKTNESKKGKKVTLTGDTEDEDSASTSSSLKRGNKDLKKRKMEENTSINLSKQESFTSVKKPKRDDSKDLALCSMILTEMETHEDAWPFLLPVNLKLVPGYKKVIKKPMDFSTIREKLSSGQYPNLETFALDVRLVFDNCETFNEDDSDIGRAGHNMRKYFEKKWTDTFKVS
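Complex of BAZ2B and biotin-H3K14Ac (50 nM apiece) forms over 30 min at RT, then faces library compounds up to 110 uM for another 30 min; AlphaScreen beads added, 20 min dark incubation, luminescence read.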
Numbers stand for hits; i = inactive; ? = inconclusive; nt = not tested or not shown; ! = not active in a repeat; [ ] = another dose, or the depositor's remark. The list is not random: actives were taken first. Their share in the collection is about 5.7%. Unless noted, calls come from the whole dose curve; as a rule, active = well fitted inhibition curve with a large enough effect; inconclusive = small, poorly fitted or top-dose-only effect; inactive = no such curve, though single readings can be large or run the other way.

SMILES	L3MBTL1 block	HP1b chromo inh	PI5P4K alpha inh	JMJD2E inh	JMJD2A Tudor inh	BAZ2B inh
CCN(CC)c1ccc(/C=N/N2CCN(c3ccccc3OC)CC2)cc1	i	14µM	i	nt	32µM	32µM
CN1CCN(C2=C(Cl)C(=O)c3ccccc3C2=O)CC1	nt	?	i	nt	22.4µM	nt
CCNC(=O)C1CCN(S(=O)(=O)c2ccc(F)cc2)CC1	i	i	i	i	25µM	i
COC(=O)c1ccc(N2NC(=O)/C(=C/c3cc(OC)c(O)c(OC)c3)C2=O)cc1	nt	?	i	nt	?	45µM
Cc1csc(N=Nc2ccc(N(C)C)cc2)[n+]1[O-]	nt	nt	-56	nt	nt	nt
O=C(NNC(=O)c1cc(-c2ccco2)nc2ccccc12)c1ccccc1	i	i	i	?	i	i
N=c1c2c(-c3ccccc3)c(-c3ccccc3)n(Cc3ccccc3)c2ncn1CCCn1ccnc1	i	i	i	i	?	50µM
CCOC(=O)c1n[nH]c2ccccc12	i[11.4 µM]	i	i	?	i	i
Cc1cc(C)c2nc(N(Cc3cccnc3)C(=O)c3ccc(S(=O)(=O)N(C)C)cc3)sc2c1	nt	i	nt	nt	i	i
O=C(CCN1C(=O)/C(=C/c2ccccc2F)SC1=S)NCCCn1ccnc1	nt	i	i	nt	?	40µM
CCC(=O)N1c2ccc(S(=O)(=O)CCC(=O)NC3CCCC3)cc2CC1C (configuration not stated)	i	i	i	i	i	i
O=C(O)C(O)Cc1c[nH]c2ccccc12 (configuration not stated)	i	i	i	i	i	i
COc1cc2c(OC(C)=O)c3c(c(-c4ccc5c(c4)OCO5)c2cc1OC)C(=O)OC3	i	?	i	?	89µM!	i
O=c1[nH][nH]c(C(F)(F)F)c1/C=N/N1CCOCC1	i	i	i	i	i	i
O=C(COC(=O)c1ccccc1)Nc1ncc([N+](=O)[O-])s1	3.5µM	?	-74	nt	20µM	nt
Cc1ccc(C(=O)NCCNC(=O)c2cccnc2)cc1	nt	i	i	nt	i	i
COc1ccccc1/C=C/C=N/n1c(-c2ccco2)n[nH]c1=S	i	i	i	i	28µM	?
O=C(NCC1CCN(Cc2ccc(F)cc2)CC1)c1cc2ccc3cccnc3c2[nH]1	nt	i	nt	nt	i	i
CCOc1ccc(/C=C2/SC(=S)N(n3c(C)ccc3C)C2=O)cc1	nt	14µM	i	?	22µM	11µM
Cc1cc(-c2csc(N)n2)c(C)n1CCc1ccccc1	nt	i	?	i	45µM	45µM
O=C1C=CC2(O[C@H](c3ccccc3)[C@@H](c3ccccc3)O2)[C@H](Sc2ccccc2O)C1	nt	?	i	nt	79.4µM	nt
O=C(CCCC(=O)N(c1cccc(F)c1)C(C(=O)NC1CCCC1)c1ccc(O)cc1)Nc1ccccn1 (configuration not stated)	nt	i	i	nt	79µM	i
CCN(CC)CCCN=C1N[C@@H](c2ccccc2)C(C(=O)OC)=C(C)N1CC	i	i	i	nt	32µM	79µM
Cc1ccc(C(C)C)c(OCCN)c1	i	i	nt	i	i	i
CCN1C(=NCC2CC2)N[C@@H](c2cccc(C(F)(F)F)c2)C(C(=O)OC)=C1C	i	i	i	nt	i	i
SMILES	L3MBTL1 block	HP1b chromo inh	PI5P4K alpha inh	JMJD2E inh	JMJD2A Tudor inh	BAZ2B inh
COc1ccccc1N(CC(=O)N1CCC(C)CC1)S(=O)(=O)c1ccc(C)cc1	nt	i	nt	nt	i	i
COc1ccc(Nc2c3c(nc4ccc(NC(=O)c5ccc(F)cc5)cc24)CCCC3)cc1OC	nt	?	nt	nt	56µM	32µM
Cc1ccc(NC(=O)c2cncc(Br)c2)cc1S(=O)(=O)N(C)C	i	?	i	i	13µM	i
C=CCc1cc(/C=C/c2nc(O)c([N+](=O)[O-])c(=O)[nH]2)cc(OC)c1O	?	i	-64	i	i	?
CNC(=S)NNC(=O)CCn1nc(C)c(Br)c1C	nt	i	nt	i	i	i
C=Cc1ccc(Cn2c(C(=O)O)c(CNCCc3ccco3)c3ccc(C)cc32)cc1	nt	i	nt	nt	?	45µM
NNC(=S)NC1CCCCCCCCCCC1	i	i	i	i	?	31.6µM
N#Cc1c(Cl)cccc1Oc1ccc([S+](=O)([O-])N2CCN([S+](=O)([O-])c3c(F)cccc3F)CC2)cc1	nt	nt	nt	nt	i	nt
O=Cc1ccc(O)c2ncccc12	4µM	i	i	3.2µM	2.8µM	1.3µM
Cc1cc(C(=O)O)ccc1-c1ccc(/C=C2\NC(=O)N(Cc3ccc(F)cc3)C2=O)o1	nt	i	i	?	?	40µM
Cc1ccc2c(c1)S(=O)(=O)c1ccc3ccccc3c1N2	nt	i	i	nt	i	nt
CCOc1ccc(NC(=O)c2c(NC(=O)c3ccccc3F)sc3c2CCC3)cc1	nt	i	nt	nt	i	i
O=C(CCC(=O)Nc1ccc(Br)cc1)N/N=C/c1cc([N+](=O)[O-])ccc1O	i	i	i	?	i	i
CCCCCCCCCCCCCCCC[N+](C)(C)CCl	nt	i	-53	nt	i	nt
CC(C)NC(=O)c1ccc2c(=O)n(CC3CCCO3)c(=S)[nH]c2c1 (configuration not stated)	nt	i	i	i	?	i
O=C(NCc1ccccc1Cl)c1ccc(CS(=O)(=O)c2ccc(Br)cc2)o1	nt	i	nt	nt	i	i
C=CCOc1ccc(/C=C/C(=O)OCC(=O)N(C)CC(=O)Nc2ccccc2Cl)cc1	i	i	i	nt	i	i
COc1ccccc1/C=C1\SC(=S)N(CCC(=O)N2CCCCC2CCO)C1=O (configuration not stated)	nt	i	i	nt	?	i
O=C(Nc1nnc(-c2ccc(Br)cc2)o1)c1cccc(N2C(=O)CCC2=O)c1	i	i	i	nt	i	70.8µM
CCn1c(SCC(=O)c2ccc3c(c2)Cc2ccccc2-3)nnc1-c1ccc(N)cc1	i	i	nt	i	i	i
CCCCCC(=O)N=Nc1c(O)[nH]c2ccc([N+](=O)[O-])cc12	i	i	i	i	?	?
CCn1c(SCC(=O)c2ccccc2)nnc1-c1cnccn1	i[11.4 µM]	i	nt	i	i	i
COC(=O)c1ccc2c(=O)n(CCN3CCOCC3)c(SCC(=O)Nc3ccccc3OC)nc2c1	nt	nt	i	nt	nt	nt
CN(C1=C(N2CCOCC2)C(=O)c2ccccc2C1=O)c1ccccc1	25.1µM	35.5µM	i	i	15.8µM	10µM
